Most compounds without a hit are left out; they make up all but 1.8% or so of the library.
ERp5 block: blocks human ERp5 reductase activity on insulin; Q15084; ERp5 insulin aggregation, absorbance 650 nm, 90 min; inhibition, % at 9.99 µM; 350,000 compounds, 0.05% hits;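 active = mean replicate inhibition above about 25%, with every replicate also reaching it, limit read from the data, passing the limit was not always enough; inconclusive = only one of those two criteria met; inactive = neither criterion met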
AF4-AF9 inh: inhibitors of human MLL-AF4/AF9 interaction | P42568 | AlphaScreen, biotin-AF4 peptide binding to FLAG-AF9 | inhibition, % at 10 µM | 350,000 compounds, 0.47% hits;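 active = every replicate reaching a set inhibition limit, whatever the replicate mean, cut at about 25% in these data; inconclusive = mean inhibition reaches that limit but some replicates miss it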;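 note: 0% = plate neutral control median and 100% = total signal loss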
DENV2 CPE rescue: inhibitors of DENV2 cytopathic effect. 350,000 compounds, 1.7% hits. DENV2-infected cells, cytopathic effect rescue, plate reader. CPE inhibition, % at 9.99 µM; in the data active = CPE inhibition above about 20%, passing the limit was not always enough; inconclusive = no clear call, values can overlap the other calls; tested in BHK-21 cells;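 note: 0% = median of neutral control wells and 100% = median of positive control wells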
ERAP1 HTS inh: inhibitors of human ERAP1 aminopeptidase; 340,000 compounds, 0.15% hits; AID 652197; inhibition, % at 10.7 µM; Q9NZ08; recombinant ERAP1, Leu-AMC fluorescence, 60 min;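 active = mean replicate inhibition of at least 30%, or all replicates individually reaching that 30% level; inactive = mean below 30% and not every replicate reaching it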;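 note: 0% = neutral control wells and 100% = L-leucinethiol positive control wells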
PDI turbidity: inhibitors of human protein disulfide isomerase; PDI insulin aggregation turbidity, A650, 90 min; inhibition, % at 10 µM; 350,000 compounds, 0.052% hits; AID 588391;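 active = mean inhibition across replicates of 30% or more, whatever share of single replicates reach that level; inconclusive = mean inhibition below 30% while every single replicate reaches 30%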
Target sequence (P07237 whole entry, looked up): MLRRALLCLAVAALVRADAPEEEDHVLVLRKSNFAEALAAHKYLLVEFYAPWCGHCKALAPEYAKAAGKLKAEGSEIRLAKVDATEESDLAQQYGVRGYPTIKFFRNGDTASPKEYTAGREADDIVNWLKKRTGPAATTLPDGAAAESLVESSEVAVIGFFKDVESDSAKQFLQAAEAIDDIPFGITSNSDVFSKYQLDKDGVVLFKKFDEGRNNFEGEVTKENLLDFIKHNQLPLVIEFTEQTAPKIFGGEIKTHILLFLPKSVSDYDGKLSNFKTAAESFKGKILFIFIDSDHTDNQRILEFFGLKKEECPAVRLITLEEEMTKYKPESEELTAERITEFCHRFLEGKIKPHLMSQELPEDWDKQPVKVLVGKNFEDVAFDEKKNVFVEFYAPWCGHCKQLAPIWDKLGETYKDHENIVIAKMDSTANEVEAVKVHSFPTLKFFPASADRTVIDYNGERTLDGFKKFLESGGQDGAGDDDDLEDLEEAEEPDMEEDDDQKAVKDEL
* marks the source's active call; other numbers are inactive results; ? = inconclusive; / = no result shown.

SMILES	ERp5 block	AF4-AF9 inh	DENV2 CPE rescue	ERAP1 HTS inh	PDI turbidity
COC(=O)[C@H]1[C@H](CO)[C@H]2Cn3c(ccc(-c4ccccc4)c3=O)[C@H]2N1S(C)(=O)=O	-4	-1	-4	0	/
C[C@@H]1O[C@@H](Oc2c(-c3cc(O)c(O)c(O)c3)oc3cc(O)cc(O)c3c2=O)[C@H](O)[C@H](O)[C@H]1O	12	-2	1	29	47*
CCc1nc2ccc(C(=O)NC3CCN(C)CC3)cn2c1N(C)CCC(C)C	-3	4	6	-9	5
O=C(C[C@@H]1CC[C@@H]2[C@H](COC[C@H](O)CN2C(=O)c2ccccn2)O1)N1CCN(c2ccccc2)CC1	7	0	-13	-3	/
C[C@@H]1CCCCO[C@@H](CN(C)C(=O)CCCN(C)C)[C@H](C)CN([C@H](C)CO)C(=O)c2cc(NC(=O)Nc3ccc(C(F)(F)F)cc3)ccc2O1	/	/	1	/	/
CC(=O)c1cccc(NC(=S)N2CCN(S(=O)(=O)c3ccccc3)CC2)c1	3	3	69*	-1	0
CCCNC(=O)N1C[C@H]2[C@@H](c3ccccc31)[C@H](CO)N2C(=O)c1ccncc1	-7	-2	-8	-1	/
C[C@@]12C(=O)N(c3ccc(F)cc3)C(=O)N1[C@@H]1c3ccccc3OC[C@@H]1[C@H]2c1ccccc1	-8	2	21*	0	13
COc1ccc(C(=O)c2[nH]c(N)c(C(=O)NCCc3c[nH]c4ccccc34)c2-c2c(F)cccc2Cl)cc1	0	-3	67*	-4	/
Cc1c(O)ccc2c(CN3CCN(C/C=C/c4ccccc4)CC3)cc(=O)oc12	4	2	15	-10	44*
CC(C)CC#Cc1ccc2c(c1)O[C@H](CN(C)C(=O)c1ccccc1F)[C@@H](C)CN([C@@H](C)CO)S2(=O)=O	2	0	32*	4	/
Cc1ccc(NCCN(C)C)c2c(=O)c3cc(O)ccc3sc12	14	39*	-1	64*	1
COc1ccccc1CN1[C@H](CO)[C@@H](c2ccccc2)C12CN(C(C)=O)C2	-3	0	12	1	/
O=C(C[C@H]1C[C@@H]2c3cc(NC(=O)NC4CCCC4)ccc3O[C@@H]2[C@@H](CO)O1)NCc1ccc(Cl)cc1	98*	0	3	-2	/
COc1ccc(Nc2cc(C)c3cc([N+](=O)[O-])ccc3n2)cc1	4	6	28*	-2	2
Cc1noc(C)c1NC(=O)N(C)C[C@H]1Oc2c(NS(=O)(=O)c3ccc(Cl)cc3)cccc2C(=O)N([C@H](C)CO)C[C@H]1C	14	-1	15	1	/
CN(C)C(=O)[C@@H]1[C@@H](CO)[C@@H]2Cn3c(ccc(C4=CCCC4)c3=O)[C@H]1N2S(=O)(=O)c1cn(C)cn1	-1	-2	22*	5	/
N#C[C@H]1[C@@H](c2ccc(C#Cc3ccc(F)cc3)cc2)[C@H](CO)N1C(=O)C1CCCC1	-1	-4	-4	3	/
O=C(c1cccc(F)c1)N1C[C@@H]2[C@H](c3ccccc31)[C@@H](CO)N2C(=O)C1CC1	0	1	55*	0	/
C/C(=N\NC(=O)CSCc1ccccc1Cl)c1cc(O)ccc1O	-2	25*	/	-2	4
C=CCC1NS(=O)(=O)OC(COC)C1C (stereo unspecified)	4	0	46*	-1	-13
